Test results as given in the supplement of paper PMC11732987, “Enantioselective OTUD7B fragment discovery through chemoproteomics screening and high-throughput optimisation” (Communications Chemistry, 2025).

Columns and labels:
Assay in all cases: log2 ratio of Biotin-Ahx-Ub-VS probe labelling (fragment/DMSO); higher = less target engagement (more negative = stronger competition), active = hit call of the paper (q ≤ 0.05, log2 ratio ≤ -1)
Conditions in all cases: compound concentration: 200 uM; treatment time: 3 h
[1] = molecular target: T1, USP42 (UniProt Q9H9J4)
T1 sequence (whole entry): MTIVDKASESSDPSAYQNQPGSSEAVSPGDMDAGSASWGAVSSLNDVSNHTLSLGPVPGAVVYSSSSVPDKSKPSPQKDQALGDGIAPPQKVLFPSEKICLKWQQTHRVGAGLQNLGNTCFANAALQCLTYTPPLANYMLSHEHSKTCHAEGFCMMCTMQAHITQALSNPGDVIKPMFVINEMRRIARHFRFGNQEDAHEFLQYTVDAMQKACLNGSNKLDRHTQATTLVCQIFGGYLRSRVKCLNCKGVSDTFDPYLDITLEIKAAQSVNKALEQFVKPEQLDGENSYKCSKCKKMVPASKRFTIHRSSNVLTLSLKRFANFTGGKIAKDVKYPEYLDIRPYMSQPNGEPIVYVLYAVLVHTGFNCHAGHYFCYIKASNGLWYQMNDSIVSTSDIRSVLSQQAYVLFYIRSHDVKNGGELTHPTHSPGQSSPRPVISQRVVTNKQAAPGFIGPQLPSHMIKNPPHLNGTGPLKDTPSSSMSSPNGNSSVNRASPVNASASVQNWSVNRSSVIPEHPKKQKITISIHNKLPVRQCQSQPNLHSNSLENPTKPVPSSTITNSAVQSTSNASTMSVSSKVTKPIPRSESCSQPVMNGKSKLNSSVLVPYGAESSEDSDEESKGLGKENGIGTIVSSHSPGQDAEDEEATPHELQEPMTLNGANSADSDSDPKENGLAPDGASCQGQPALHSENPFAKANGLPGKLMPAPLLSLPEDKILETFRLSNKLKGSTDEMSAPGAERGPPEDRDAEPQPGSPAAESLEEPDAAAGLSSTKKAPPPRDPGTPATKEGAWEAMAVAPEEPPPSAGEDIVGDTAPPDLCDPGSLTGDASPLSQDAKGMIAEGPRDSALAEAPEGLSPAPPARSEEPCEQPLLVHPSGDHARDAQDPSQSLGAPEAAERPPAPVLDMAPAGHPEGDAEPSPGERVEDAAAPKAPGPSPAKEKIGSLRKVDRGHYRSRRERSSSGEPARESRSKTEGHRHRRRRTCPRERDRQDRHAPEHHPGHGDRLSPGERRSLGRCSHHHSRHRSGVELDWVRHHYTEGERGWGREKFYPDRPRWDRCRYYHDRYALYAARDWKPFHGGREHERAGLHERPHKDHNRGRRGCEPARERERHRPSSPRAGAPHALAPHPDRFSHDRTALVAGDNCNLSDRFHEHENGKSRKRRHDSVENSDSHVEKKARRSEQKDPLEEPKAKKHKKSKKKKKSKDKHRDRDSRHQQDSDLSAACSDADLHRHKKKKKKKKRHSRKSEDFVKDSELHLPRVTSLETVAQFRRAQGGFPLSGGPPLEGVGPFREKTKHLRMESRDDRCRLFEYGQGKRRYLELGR
Procedure, shortened: (§1)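 Labelling with Biotin-Ahx-Ub-VS (0.5 µM final, 1 h) followed a 3 h triplicate treatment of HEK293T lysate (495 µg per sample, Tris/CHAPS/IGEPAL buffer with protease inhibitors) with fragment at 200 µM or vehicle. Labelled DUBs were NeutrAvidin-enriched, digested with LysC and trypsin, and run by diaPASEF LC-MS/MS. The values, average log2 fragment/vehicle ratios by unpaired t-test, come from global-median-normalised Spectronaut label-free quantities. Proteins with ≥2 unique peptides were used.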

[2] = molecular target: USP46 (UniProt P62068)
USP46, sequence (P62068 whole entry): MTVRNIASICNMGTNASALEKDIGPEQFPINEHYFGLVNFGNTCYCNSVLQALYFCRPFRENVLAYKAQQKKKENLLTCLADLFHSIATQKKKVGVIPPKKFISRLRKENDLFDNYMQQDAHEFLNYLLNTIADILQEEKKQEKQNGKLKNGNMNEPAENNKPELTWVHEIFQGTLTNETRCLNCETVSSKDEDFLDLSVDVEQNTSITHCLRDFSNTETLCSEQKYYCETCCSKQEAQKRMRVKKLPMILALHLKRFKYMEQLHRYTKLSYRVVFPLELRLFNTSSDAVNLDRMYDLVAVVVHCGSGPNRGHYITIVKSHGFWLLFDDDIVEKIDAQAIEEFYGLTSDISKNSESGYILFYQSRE
Procedure, shortened: as §1

[3] = molecular target: T2, USP47 (UniProt Q96K76)
T2 sequence (whole entry): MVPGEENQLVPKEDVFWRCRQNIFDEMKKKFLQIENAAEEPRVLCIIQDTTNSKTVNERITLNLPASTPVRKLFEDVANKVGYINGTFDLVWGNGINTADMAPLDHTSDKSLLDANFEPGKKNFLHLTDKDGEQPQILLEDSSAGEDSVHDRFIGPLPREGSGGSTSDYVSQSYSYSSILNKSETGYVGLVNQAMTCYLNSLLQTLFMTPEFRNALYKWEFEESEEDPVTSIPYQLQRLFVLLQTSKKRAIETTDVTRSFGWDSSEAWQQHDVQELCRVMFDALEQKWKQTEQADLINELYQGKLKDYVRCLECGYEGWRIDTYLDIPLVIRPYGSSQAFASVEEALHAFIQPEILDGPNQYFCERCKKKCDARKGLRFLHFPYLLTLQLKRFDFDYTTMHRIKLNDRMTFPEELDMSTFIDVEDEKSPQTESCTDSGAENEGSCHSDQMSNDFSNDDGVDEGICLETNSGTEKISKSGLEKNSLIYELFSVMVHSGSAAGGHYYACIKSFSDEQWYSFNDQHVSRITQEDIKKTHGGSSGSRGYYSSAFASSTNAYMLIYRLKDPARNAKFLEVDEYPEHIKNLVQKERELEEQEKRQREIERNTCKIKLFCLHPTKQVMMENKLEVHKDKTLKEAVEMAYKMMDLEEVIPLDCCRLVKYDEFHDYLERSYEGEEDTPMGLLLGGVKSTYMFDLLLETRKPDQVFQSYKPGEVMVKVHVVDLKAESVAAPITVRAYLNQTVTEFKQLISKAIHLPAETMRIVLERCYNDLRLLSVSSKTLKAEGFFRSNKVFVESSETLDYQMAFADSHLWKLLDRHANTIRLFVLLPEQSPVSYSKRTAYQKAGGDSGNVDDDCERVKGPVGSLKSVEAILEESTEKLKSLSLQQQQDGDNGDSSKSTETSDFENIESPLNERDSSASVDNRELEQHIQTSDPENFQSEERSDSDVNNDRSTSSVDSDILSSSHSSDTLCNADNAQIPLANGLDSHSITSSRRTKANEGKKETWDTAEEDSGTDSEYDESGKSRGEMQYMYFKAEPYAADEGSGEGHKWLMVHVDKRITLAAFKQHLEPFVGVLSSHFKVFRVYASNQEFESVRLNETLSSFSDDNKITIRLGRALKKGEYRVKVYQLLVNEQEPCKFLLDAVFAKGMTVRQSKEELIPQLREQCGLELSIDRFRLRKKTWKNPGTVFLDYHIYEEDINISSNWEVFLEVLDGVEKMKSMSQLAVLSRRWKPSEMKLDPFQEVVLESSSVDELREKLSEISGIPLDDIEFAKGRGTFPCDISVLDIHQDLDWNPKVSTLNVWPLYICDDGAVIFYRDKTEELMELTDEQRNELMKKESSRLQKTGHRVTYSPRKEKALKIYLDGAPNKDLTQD
Procedure, shortened: as §1

[4] = molecular target: T3, USP48 (UniProt Q86UV5)
T3 sequence (whole entry): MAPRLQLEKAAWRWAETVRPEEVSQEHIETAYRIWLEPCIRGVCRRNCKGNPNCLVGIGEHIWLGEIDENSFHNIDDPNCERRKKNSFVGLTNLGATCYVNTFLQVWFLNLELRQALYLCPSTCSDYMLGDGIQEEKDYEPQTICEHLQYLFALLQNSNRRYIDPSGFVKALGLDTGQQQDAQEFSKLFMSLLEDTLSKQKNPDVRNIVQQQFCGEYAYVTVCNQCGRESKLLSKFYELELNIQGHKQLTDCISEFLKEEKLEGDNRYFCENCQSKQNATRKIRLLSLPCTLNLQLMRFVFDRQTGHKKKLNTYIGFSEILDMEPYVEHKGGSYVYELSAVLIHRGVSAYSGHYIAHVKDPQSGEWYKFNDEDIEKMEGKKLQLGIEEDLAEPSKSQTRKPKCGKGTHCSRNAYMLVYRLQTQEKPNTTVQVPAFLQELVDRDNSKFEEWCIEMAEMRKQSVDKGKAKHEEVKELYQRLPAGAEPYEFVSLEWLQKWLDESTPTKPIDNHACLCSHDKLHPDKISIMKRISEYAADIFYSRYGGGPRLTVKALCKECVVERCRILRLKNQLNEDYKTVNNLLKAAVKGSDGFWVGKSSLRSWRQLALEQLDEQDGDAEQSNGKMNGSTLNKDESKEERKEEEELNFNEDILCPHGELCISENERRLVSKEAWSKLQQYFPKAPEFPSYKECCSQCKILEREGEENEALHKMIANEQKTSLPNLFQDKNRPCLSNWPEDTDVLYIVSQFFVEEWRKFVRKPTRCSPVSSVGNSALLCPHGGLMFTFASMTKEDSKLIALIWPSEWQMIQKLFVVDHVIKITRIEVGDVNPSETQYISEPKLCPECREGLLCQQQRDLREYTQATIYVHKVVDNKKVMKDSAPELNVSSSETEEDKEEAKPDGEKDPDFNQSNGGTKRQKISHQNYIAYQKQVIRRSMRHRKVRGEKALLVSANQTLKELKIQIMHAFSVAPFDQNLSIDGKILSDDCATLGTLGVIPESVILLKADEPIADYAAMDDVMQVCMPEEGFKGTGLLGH
Procedure, shortened: as §1

[5] = molecular target: T4, USP5 (UniProt P45974)
T4 sequence (whole entry): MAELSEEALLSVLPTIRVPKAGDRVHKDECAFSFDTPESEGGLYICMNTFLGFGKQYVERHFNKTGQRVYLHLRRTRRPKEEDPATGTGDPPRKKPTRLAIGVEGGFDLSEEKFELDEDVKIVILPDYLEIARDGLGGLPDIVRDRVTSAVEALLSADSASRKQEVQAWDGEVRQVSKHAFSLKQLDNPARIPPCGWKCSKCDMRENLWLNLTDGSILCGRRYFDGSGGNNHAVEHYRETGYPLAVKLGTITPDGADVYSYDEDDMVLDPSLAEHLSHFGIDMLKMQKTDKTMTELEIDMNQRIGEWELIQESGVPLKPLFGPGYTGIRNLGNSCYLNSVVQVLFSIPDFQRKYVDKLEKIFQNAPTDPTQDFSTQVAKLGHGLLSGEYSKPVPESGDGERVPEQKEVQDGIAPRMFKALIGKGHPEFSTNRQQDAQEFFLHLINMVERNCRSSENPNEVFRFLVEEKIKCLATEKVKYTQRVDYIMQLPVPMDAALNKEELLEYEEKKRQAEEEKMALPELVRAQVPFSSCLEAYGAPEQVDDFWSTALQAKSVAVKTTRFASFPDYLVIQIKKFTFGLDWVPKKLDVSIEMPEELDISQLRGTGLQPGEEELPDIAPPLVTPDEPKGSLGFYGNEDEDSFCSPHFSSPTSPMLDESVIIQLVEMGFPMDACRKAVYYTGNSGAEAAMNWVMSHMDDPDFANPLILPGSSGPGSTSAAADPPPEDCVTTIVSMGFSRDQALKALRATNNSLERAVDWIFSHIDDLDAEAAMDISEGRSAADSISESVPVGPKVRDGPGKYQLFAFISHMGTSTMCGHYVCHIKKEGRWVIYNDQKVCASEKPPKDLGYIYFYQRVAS
Procedure, shortened: as §1

[6] = molecular target: USP54 (UniProt Q70EL1)
USP54, sequence (Q70EL1 whole entry): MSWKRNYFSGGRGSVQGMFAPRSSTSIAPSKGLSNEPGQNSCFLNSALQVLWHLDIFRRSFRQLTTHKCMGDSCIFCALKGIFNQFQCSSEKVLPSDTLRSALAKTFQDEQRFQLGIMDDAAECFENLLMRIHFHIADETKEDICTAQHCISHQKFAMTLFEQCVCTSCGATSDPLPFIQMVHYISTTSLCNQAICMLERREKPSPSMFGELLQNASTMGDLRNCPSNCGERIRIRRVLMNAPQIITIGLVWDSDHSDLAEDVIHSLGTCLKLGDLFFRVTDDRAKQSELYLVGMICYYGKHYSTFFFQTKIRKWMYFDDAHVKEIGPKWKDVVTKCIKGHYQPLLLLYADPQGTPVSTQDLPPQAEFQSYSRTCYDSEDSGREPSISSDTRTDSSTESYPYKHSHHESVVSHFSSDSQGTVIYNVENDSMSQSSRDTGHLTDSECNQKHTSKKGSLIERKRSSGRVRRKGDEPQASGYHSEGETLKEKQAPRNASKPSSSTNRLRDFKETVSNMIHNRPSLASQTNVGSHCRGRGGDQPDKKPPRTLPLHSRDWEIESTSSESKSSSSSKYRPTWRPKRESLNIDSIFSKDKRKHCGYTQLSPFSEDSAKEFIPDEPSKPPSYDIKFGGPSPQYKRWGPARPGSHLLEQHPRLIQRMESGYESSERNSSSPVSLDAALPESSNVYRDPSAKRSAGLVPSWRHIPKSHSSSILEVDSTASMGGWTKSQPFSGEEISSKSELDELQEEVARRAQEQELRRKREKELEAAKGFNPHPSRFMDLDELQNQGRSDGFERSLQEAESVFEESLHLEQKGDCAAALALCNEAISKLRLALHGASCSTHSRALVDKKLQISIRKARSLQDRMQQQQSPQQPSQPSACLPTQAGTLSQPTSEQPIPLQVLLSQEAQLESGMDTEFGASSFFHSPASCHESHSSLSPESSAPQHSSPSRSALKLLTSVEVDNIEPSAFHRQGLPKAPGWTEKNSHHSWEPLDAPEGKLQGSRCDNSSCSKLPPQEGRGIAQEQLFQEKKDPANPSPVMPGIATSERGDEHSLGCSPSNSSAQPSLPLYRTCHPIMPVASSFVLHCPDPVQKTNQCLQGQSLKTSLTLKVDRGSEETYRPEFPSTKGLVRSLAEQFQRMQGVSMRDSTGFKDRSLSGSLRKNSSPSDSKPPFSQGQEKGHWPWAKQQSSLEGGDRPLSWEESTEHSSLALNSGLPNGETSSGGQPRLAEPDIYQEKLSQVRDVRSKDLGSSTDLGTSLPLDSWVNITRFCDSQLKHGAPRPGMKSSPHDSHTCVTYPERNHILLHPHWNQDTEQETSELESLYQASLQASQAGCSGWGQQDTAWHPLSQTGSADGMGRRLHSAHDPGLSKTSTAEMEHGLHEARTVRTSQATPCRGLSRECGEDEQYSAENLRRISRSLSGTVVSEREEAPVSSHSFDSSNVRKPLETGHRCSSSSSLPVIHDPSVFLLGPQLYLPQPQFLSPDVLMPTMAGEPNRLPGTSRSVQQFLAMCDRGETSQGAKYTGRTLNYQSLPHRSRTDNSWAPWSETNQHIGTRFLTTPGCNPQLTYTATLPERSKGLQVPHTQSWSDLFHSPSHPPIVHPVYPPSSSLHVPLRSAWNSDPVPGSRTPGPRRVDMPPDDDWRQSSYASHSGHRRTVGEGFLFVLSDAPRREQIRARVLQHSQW
Procedure, shortened: as §1

[7] = molecular target: USP7 (UniProt Q93009)
Procedure, shortened: as §1

[8] = molecular target: T5, USP8 (UniProt P40818)
T5 sequence (whole entry): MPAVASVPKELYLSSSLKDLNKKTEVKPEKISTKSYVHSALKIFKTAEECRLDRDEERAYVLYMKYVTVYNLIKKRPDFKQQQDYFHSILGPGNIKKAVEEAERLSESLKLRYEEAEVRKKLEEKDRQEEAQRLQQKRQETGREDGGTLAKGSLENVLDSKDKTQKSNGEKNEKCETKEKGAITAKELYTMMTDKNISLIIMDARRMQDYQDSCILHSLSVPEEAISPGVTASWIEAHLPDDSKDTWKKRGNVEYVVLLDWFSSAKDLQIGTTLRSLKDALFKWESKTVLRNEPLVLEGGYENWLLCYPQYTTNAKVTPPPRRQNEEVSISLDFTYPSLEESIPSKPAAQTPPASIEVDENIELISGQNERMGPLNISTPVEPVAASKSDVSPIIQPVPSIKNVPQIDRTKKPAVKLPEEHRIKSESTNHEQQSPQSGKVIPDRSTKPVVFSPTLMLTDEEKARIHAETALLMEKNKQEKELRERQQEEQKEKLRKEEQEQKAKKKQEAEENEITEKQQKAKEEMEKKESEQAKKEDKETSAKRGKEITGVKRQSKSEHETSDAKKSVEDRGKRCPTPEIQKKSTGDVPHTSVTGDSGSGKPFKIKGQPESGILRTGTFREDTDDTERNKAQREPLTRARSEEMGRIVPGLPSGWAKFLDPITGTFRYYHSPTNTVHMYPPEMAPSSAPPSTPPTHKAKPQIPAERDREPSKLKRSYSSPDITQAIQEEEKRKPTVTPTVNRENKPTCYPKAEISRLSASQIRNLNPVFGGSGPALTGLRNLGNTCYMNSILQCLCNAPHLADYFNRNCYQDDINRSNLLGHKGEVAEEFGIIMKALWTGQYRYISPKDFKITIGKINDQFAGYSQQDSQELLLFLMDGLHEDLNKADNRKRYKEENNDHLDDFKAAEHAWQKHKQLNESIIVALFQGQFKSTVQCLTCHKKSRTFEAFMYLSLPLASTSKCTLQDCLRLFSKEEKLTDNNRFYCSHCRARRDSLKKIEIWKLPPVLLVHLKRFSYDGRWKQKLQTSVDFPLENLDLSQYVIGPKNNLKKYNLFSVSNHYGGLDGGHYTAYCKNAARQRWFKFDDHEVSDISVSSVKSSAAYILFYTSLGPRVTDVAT
Procedure, shortened: as §1

[9] = molecular target: USP9X (UniProt Q93008)
USP9X, sequence (Q93008 whole entry): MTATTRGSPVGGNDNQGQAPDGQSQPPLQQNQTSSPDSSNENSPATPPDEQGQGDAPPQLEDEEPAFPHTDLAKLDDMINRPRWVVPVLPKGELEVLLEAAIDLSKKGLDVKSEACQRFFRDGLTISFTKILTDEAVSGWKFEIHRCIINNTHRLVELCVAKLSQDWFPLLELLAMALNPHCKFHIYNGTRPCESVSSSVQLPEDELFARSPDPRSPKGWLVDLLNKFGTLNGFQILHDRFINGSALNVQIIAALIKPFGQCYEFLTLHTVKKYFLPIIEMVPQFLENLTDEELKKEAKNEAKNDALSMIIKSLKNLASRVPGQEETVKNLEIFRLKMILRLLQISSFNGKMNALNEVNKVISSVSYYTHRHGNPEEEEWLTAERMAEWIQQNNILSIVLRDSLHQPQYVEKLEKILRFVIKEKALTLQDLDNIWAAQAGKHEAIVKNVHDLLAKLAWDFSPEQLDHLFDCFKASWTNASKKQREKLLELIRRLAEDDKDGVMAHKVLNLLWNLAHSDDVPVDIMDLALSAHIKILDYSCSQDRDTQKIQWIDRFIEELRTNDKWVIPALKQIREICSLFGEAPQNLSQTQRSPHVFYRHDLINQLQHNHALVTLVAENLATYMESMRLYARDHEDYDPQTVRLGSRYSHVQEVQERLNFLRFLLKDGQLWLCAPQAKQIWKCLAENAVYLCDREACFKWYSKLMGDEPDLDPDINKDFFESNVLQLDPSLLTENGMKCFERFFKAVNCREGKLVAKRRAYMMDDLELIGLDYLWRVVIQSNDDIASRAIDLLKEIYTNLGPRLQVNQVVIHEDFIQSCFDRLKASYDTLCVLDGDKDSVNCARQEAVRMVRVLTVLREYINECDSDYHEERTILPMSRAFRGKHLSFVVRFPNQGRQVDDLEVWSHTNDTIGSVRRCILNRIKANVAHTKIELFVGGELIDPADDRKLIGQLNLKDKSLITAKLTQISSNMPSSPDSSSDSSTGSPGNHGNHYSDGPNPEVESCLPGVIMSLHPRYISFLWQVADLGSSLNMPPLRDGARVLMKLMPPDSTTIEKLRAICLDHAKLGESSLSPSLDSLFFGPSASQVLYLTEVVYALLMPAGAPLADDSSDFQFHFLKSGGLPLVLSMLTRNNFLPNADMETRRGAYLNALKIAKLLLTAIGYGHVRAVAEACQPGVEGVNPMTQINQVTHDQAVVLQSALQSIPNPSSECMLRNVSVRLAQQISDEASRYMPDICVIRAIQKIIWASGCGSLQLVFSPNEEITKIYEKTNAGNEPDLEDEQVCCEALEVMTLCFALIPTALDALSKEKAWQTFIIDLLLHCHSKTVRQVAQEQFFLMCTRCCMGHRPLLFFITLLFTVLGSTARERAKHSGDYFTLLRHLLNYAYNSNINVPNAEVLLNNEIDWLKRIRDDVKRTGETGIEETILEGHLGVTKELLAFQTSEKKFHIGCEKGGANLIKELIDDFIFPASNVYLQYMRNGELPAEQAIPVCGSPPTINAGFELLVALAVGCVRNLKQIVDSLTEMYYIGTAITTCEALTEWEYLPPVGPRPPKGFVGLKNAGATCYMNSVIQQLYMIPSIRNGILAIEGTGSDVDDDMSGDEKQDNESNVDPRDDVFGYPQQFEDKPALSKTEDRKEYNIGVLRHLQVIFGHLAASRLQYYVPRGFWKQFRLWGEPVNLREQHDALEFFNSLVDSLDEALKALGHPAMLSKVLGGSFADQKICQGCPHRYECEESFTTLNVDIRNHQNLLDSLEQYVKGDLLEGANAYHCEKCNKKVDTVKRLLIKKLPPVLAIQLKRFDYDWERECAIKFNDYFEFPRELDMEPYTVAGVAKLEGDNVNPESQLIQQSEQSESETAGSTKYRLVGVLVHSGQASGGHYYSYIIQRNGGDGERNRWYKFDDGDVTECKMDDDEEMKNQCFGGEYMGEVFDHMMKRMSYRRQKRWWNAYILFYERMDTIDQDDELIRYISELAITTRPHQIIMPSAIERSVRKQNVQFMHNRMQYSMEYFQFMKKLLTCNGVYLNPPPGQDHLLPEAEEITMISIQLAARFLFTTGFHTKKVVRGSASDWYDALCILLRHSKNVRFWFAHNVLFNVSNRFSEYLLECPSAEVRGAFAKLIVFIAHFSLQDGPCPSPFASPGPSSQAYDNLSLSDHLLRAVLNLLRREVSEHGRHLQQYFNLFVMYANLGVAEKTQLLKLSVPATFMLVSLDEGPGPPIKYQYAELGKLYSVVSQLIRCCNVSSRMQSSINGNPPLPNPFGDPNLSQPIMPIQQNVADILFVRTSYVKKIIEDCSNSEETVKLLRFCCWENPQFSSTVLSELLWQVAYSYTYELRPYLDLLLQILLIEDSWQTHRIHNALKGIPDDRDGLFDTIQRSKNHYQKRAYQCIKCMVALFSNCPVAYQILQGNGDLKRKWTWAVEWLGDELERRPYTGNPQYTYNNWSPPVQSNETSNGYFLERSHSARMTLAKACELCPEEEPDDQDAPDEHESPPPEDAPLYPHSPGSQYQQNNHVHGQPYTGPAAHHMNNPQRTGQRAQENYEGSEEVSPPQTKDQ
Procedure, shortened: as §1

[10] = molecular target: UniProt O00487
UniProt O00487, sequence (O00487 whole entry): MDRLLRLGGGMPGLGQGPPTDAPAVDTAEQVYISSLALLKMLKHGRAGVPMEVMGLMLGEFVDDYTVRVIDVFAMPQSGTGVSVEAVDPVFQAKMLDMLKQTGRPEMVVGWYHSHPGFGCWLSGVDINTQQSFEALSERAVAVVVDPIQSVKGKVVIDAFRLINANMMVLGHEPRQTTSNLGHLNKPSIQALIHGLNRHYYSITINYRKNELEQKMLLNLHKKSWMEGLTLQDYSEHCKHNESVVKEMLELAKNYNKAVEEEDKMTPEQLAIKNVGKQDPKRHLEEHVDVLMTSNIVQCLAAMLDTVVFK
Procedure, shortened: as §1

Measured: log2 ratio of Biotin-Ahx-Ub-VS probe labelling

Cc1ccc(-c2nnc(C)[nH]2)c(NC(=O)CCl)c1
inactive: [1] 0.00752 | [2] 0.277 | [3] -0.177 | [4] -0.239 | [5] 0.0867 | [6] -0.227 | [7] -0.138 | [8] 0.112 | [9] -0.0335 | [10] -0.138
